Activity calls are given as the source filed them. Unless noted, no rule for the calls is given here.
Key:
[1] = compounds binding Alexa647 anti-His antibody – biochemical, small-molecule microarray, 635 nm fluorescence, artefact control for SMM control protein annotation, primary screen (AID 1128); conditions: higher = more signal;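 also: score merges feature fluorescence with signal-to-noise for each printed compound spot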
[2] = system: Human papillomavirus type 1a E7 protein (residues 1-88); experiment: HPV1a E7 small-molecule binders, primary screen, biochemical, small-molecule microarray, residues 1-88, 635 nm (AID 1129); conditions: small-molecule microarray binding, fluorescence 635 nm; higher = more signal
[3] = molecular target: Focal adhesion kinase 1 (Homo sapiens) (UniProt Q05397); experiment: PTK2 protein binding on printed compound slides – biochemical, small-molecule microarray, 635/667 nm fluorescence, BSA, DTT, primary screen (AID 1130); conditions: 635 nm fluorescence, higher = more signal;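 also: composite of spot emission at 667 nm and signal to noise over triplicate slides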
Sequence of Focal adhesion kinase 1 (Homo sapiens) (Q05397 whole entry, looked up): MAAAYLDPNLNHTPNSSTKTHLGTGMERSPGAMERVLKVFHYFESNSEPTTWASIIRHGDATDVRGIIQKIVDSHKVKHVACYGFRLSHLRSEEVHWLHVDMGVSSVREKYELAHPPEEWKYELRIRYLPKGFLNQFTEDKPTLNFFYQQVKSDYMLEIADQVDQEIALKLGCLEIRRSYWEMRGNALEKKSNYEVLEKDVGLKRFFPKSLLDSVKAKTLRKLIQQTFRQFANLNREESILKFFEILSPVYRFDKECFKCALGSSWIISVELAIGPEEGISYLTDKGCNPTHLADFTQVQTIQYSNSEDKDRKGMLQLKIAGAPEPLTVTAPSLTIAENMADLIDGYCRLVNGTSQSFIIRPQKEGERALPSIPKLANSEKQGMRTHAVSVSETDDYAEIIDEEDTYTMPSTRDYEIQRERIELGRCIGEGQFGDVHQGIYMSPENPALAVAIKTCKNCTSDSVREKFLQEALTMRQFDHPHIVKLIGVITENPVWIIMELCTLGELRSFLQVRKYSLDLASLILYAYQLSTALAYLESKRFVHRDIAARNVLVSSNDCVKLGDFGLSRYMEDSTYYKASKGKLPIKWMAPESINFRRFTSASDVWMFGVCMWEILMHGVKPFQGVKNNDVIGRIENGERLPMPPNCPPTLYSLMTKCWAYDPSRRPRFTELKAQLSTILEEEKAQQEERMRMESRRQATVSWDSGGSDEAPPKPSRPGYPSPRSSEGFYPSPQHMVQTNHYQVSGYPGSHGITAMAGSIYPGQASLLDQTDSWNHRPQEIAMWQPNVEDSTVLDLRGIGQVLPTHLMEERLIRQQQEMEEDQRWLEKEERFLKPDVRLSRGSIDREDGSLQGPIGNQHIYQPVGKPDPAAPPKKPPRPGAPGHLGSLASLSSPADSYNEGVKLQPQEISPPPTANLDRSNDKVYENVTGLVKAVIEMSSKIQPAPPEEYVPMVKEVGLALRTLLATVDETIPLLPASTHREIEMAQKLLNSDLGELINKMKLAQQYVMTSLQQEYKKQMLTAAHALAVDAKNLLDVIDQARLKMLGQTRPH

[4] = system: Fibrinogen (Alexa647-labelled); experiment: Alexa647-fibrinogen binding to printed small molecules – biochemical, small-molecule microarray, 635/667 nm fluorescence, artefact control for SMM control-protein annotation, profiling panel (AID 1131); conditions: fibrinogen-A647 binding fluorescence, higher = more signal;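 also: z-score merges 667 nm fluorescence with per-spot signal-to-noise over triplicate slides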
[5] = molecular target: Follistatin (Homo sapiens) (UniProt P19883); experiment: FST protein binding to printed compounds – biochemical, small-molecule microarray, 635/667 nm fluorescence, primary screen (AID 1132); conditions: 635 nm fluorescence, higher = more signal
Sequence of Follistatin (Homo sapiens) (P19883 whole entry, looked up): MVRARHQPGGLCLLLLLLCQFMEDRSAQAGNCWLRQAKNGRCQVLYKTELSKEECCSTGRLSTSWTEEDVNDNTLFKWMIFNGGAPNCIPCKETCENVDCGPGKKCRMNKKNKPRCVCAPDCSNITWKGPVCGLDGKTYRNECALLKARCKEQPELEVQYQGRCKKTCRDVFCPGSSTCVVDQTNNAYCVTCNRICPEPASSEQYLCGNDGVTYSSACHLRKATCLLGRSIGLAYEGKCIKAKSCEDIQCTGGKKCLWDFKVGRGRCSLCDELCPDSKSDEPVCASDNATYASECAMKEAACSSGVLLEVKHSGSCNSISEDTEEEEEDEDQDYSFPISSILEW

[6] = molecular target: Fibroblast growth factor 2 (Homo sapiens) (UniProt P09038); experiment: basic fibroblast growth factor binding to printed compounds – biochemical, small-molecule microarray, 635/667 nm fluorescence, primary screen (AID 1133); conditions: FGF2, fluorescence 635/667, higher = more signal
Sequence of Fibroblast growth factor 2 (Homo sapiens) (P09038 whole entry, looked up): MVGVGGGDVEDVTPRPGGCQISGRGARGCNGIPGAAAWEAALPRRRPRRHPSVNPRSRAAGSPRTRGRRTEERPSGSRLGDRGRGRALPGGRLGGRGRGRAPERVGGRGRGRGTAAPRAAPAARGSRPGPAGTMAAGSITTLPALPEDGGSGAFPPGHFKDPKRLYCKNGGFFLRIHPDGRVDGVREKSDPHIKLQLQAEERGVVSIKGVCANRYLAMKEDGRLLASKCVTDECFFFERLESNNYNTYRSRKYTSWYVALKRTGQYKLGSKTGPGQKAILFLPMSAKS

[7] = JC-1 mitochondrial potential readout, lung cancer cells – cell-based, A549, JC-1 fluorescence, basal, 24 h, 100 nL, profiling panel (AID 1138); conditions: higher = more signal;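 also: A549 lung adenocarcinoma cells under basal conditions with no added stimulus; test concentration not given here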
Lefty1 = Lefty1 protein binding to printed compounds – biochemical, small-molecule microarray, 635/667 nm fluorescence, primary screen (AID 1139); conditions: fluorescence 635/667, higher = more signal
[8] = system: wheat germ agglutinin (Triticum aestivum), Alexa647-labelled; experiment: Alexa647-WGA lectin binding to printed small molecules – biochemical, small-molecule microarray, 635/667 nm fluorescence, artefact control for SMM control-protein annotation, profiling panel (AID 1140); conditions: WGA-A647 binding, 635 nm fluorescence, higher = more signal;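 also: score merges 667 nm feature emission with signal to noise over triplicate slides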
[9] = molecular target: Luciferin 4-monooxygenase (Photinus pyralis) (UniProt P08659); experiment: inhibition of purified Photinus pyralis luciferase – biochemical, luminescence, purified enzyme, 2006 set, primary screen (AID 1141); conditions: purified firefly luciferase, SteadyGlo luminescence, 30 min; higher = more signal, called active from +8 up or from −8 down;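 also: cell-free assay with purified firefly luciferase at 100 ng per well in PBS; test concentration not given here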
Sequence of Luciferin 4-monooxygenase (Photinus pyralis) (P08659 whole entry, looked up): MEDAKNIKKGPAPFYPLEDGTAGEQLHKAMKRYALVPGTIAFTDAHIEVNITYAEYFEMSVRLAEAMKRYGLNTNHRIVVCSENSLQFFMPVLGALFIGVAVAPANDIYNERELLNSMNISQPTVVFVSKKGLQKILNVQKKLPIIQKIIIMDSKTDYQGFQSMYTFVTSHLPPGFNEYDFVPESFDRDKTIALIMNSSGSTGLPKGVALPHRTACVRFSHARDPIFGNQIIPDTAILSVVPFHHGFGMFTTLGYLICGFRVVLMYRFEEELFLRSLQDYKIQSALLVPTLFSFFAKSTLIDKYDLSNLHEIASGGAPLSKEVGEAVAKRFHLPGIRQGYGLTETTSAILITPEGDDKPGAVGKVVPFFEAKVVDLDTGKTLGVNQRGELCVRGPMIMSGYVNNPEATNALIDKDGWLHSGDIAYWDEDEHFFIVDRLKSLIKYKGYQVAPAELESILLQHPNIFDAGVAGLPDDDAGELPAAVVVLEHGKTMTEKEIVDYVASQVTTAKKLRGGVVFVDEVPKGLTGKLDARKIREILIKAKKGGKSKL

[10] = system: Wnt5a (protein binding on small-molecule microarray); experiment: small molecules binding Wnt5a protein – biophysical, small-molecule microarray, 635/667 nm fluorescence, primary screen (AID 1142); conditions: 635 nm fluorescence, higher = more signal;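 also: fluorescence read at 667 nm with signal to noise per printed feature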
[11] = ATP-based viability of Huh7 replicon cells – cell-based, CellTiter-Glo luminescence, basal, 48 h, cytotoxicity control for HCV replication inhibitor project, primary screen (AID 1143); conditions: higher = more signal, called active from +8 up or from −8 down;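 also: Huh7 hepatoma cells carrying a hepatitis C replication reporter with no stimulus; test concentration not given here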
[12] = Pseudomonas biofilm growth suppression – PAO1 strain, BacTiter-Glo luminescence, LB-PBS, primary screen (AID 1144); conditions: P. aeruginosa PAO1 biofilm, 12 h, higher = more signal
[13] = basal CRE-LacZ reporter activity in PC12 – cell-based, unstimulated, primary screen (AID 1145); conditions: no forskolin, luminescence, 4.5 h, higher = more signal, called active from +8 up or from −8 down
[14] = forskolin-driven CRE-LacZ activity in PC12 – cell-based, CRE-LacZ reporter, forskolin-stimulated, primary screen (AID 1146); conditions: luminescence, 4.5 h, higher = more signal, called active from +8 up or from −8 down;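 also: PC12 cells with 6xCRE LacZ reporter stimulated by forskolin 10 µM; beta-galactosidase reporter signal reflecting CREB driven transcription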
[15] = molecular target: Streptavidin (Streptomyces avidinii) (UniProt P22629); experiment: compounds binding control protein streptavidin – biophysical, small-molecule microarray, 635/667 nm fluorescence, artefact control for SMM compound annotation, primary screen (AID 1147); conditions: higher = more signal;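 also: signal reflects streptavidin binding to arrayed compounds as a control protein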
Sequence of Streptavidin (Streptomyces avidinii) (P22629 whole entry, looked up): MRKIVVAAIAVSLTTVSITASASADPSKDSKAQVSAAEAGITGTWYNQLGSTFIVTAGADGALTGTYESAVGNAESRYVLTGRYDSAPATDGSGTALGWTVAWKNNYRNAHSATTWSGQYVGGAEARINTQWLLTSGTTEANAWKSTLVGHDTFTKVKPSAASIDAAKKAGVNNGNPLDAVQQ

[16] = probe aInhba binding on compound microarray – biochemical, small-molecule microarray, 635/667 nm fluorescence, primary screen (AID 1148); conditions: higher = more signal;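 also: score merges 667nm spot fluorescence with signal-to-noise for antibody binding to printed compounds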
Torsin-1A (Homo sapiens) [17] = molecular target: Torsin-1A (Homo sapiens) (UniProt O14656); experiment: TOR1A wild-type binding on microarray – cell lysate, small-molecule microarray, lysate, 635/667 nm, primary screen (AID 1149); conditions: COS7 hTOR1A-WT lysate, 635 nm fluorescence, higher = more signal
Sequence of Torsin-1A (Homo sapiens) (O14656 whole entry, looked up): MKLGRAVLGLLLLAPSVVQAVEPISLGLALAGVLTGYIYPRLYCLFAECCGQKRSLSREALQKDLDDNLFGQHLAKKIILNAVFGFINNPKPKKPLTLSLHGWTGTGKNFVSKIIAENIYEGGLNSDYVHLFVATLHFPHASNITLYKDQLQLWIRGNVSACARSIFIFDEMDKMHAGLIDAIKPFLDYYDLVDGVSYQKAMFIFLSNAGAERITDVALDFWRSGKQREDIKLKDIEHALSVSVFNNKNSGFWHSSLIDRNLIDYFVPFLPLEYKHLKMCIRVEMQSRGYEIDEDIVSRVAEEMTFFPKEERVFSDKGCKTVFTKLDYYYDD

Torsin-1A (Homo sapiens) [18] = molecular target: Torsin-1A (Homo sapiens) (UniProt O14656); experiment: torsin A mutant lysate binding on microarrays – cell lysate, small-molecule microarray, COS7 lysate, 635/667 nm fluorescence, primary screen (AID 1150); conditions: COS7 hTOR1A mutant lysate, 635 nm fluorescence, higher = more signal;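 also: score pools 667 nm emission and signal to noise measuring lysate protein binding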
[19] = system: Sonic hedgehog protein (Shh); experiment: Sonic hedgehog microarray binding compounds – biochemical, small-molecule microarray, 635/667 nm fluorescence, primary screen (AID 1151); conditions: 635 nm fluorescence, higher = more signal;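 also: Shh protein binding to compounds spotted on small-molecule microarray slides; score combines spot fluorescence intensity with signal-to-noise across triplicate slides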

Row | SMILES | composite z-score [1] | composite z-score [2] | composite z-score [3] | composite z-score [4] | composite z-score [5] | composite z-score [6] | z-score [7] | composite z-score (Lefty1) | composite z-score [8] | z-score [9] | composite z-score [10] | z-score [11] | z-score [12] | z-score [13] | z-score [14] | composite z-score [15] | composite z-score [16] | composite z-score (Torsin-1A (Homo sapiens) [17]) | composite z-score (Torsin-1A (Homo sapiens) [18]) | composite z-score [19]
1 | C=C(/C(=C/C[C@H](OC(=O)c1ccncc1)c1ccc(OCCO)cc1)c1cnc2ccccc2c1)C(C)C | 0.426 | 1.21 | 0.144 | 0.853 | 1.47 | 1.82 | 1.26 | 1.52 | 0.843 | -2.12 (inactive) | 1.32 | -2.02 (inactive) | -0.295 (inactive) | 6.42 (inactive) | -0.429 (inactive) | 1.3 | 0.0471 | 1.12 | 0.551 | 2.16
2 | CC(C)(C)N1C(=O)[C@H]2[C@H]3[C@H](O)[C@H](O)CC(=NOCc4ccccc4)[C@@H]3CC[C@H]2C1=O | 0.94 | 0.808 | -0.0913 | 0.921 | 0.785 | 0.742 | 0.0533 | 0.744 | 0.441 | -1 (inactive) | 0.351 | -0.939 (inactive) | 0.614 (inactive) | 0.16 (inactive) | 0.479 (inactive) | 0.33 | -0.0986 | 0.678 | 0.119 | 1.26
3 | CO[C@@H]1COC(=O)CC=C[C@@H](C)[C@@H]2C=C[C@@H](O)[C@@H](COC(=O)CC=C[C@H]1C)O2 | 0.235 | -0.912 | -0.0662 | -1.24 | 1.33 | 1.1 | -0.443 | 1.47 | -0.38 | -2.29 (inactive) | -0.141 | -0.972 (inactive) | -0.492 (inactive) | 0.343 (inactive) | 0.427 (inactive) | -0.0469 | -0.21 | 0.666 | 0.244 | 2.18
4 | CC(C)OC(=O)C=C1C[C@@H](c2ccc(C#N)cc2)O[C@@H](c2ccc(C#N)cc2)O1 | 1.48 | 1.22 | 0.704 | 0.978 | 1.31 | 0.267 | -0.356 | 0.48 | 0.972 | -0.178 (inactive) | 0.923 | -2.6 (inactive) | 0.618 (inactive) | 2.74 (inactive) | 0.421 (inactive) | 0.77 | 0.165 | 1.99 | 2.06 | 0.292
5 | CCOC(=O)CCN1C(=O)[C@H]2[C@H]3[C@H](O)[C@H](O)CC(=O)[C@H]3CC[C@H]2C1=O | 0.683 | 0.676 | -0.186 | 0.29 | 0.369 | 0.364 | -0.648 | 0.413 | 0.125 | 0.524 (inactive) | 0.0032 | -3.04 (inactive) | -0.829 (inactive) | 0.429 (inactive) | -0.236 (inactive) | 0.275 | -0.183 | 0.269 | 0.326 | 0.693
6 | COC(=O)[C@H](C)NC(=O)[C@@H](C)CO | 0.548 | 1.2 | 0.48 | 0.941 | 0.252 | 0.108 | -1.08 | 0.602 | 1 | 0.877 (inactive) | 0.174 | -0.76 (inactive) | 0.06 (inactive) | -0.432 (inactive) | 0.17 (inactive) | 0.733 | -0.0313 | 0.927 | 0.461 | 0.575
7 | COc1ccccc1CN1C(=O)c2ccccc2[C@@H](C(=O)NCC(F)(F)F)[C@@H]1c1ccc(CO)cc1 | 0.218 | 0.993 | 0.391 | 0.532 | 1.06 | 1.05 | 1.13 | 1.13 | 0.185 | 0.806 (inactive) | 0.324 | -1.92 (inactive) | -1.6 (inactive) | 0.504 (inactive) | -1.28 (inactive) | 0.299 | 0.16 | 0.156 | 0.336 | 1.92
8 | C=CC[C@@H]1C=C[C@H](ON=C(C)CCN2CCc3nc(CC)c(CC)cc3C2)[C@@H](CO)O1 | 0.242 | -0.202 | -0.191 | -1.5 | 1.3 | 0.466 | 2.17 | 1.48 | 0.0749 | 0.624 (inactive) | 0.255 | -0.667 (inactive) | 0.983 (inactive) | 3.51 (inactive) | 0.319 (inactive) | 0.372 | 0.0785 | 0.97 | 1.12 | 1.85
9 | C[C@@H]1CC[C@H]2C(=O)O[C@H](COc3ccc(C(C)(C)C)cc3)CN2[C@H]1c1ccc(Br)cc1 | 2.99 | -0.701 | -0.0482 | 0.54 | -0.123 | 0.0203 | 1.87 | 0.0924 | 0.148 | -1.36 (inactive) | -0.131 | -0.443 (inactive) | -0.301 (inactive) | 0.262 (inactive) | 0.203 (inactive) | 0.102 | -0.17 | -0.175 | -0.142 | 0.348
10 | CN(C)CCCNC(=O)[C@@H]1c2ccccc2C(=O)N(Cc2cc(F)cc(C(F)(F)F)c2)[C@H]1c1ccc(CO)cc1 | 0.77 | 1.07 | -0.0288 | 0.216 | 1.28 | 0.309 | -0.00183 | -0.271 | 0.039 | 0.0764 (inactive) | 0.095 | -1.77 (inactive) | -0.101 (inactive) | 0.351 (inactive) | 0.159 (inactive) | -0.621 | -0.0849 | 0.65 | -0.348 | 0.388

— PubChem BioAssay
